From PubChem BioAssay (NCI)
Compounds without any hit were thinned out: in the full panel of roughly 79,000, 15% have a hit. Unmarked numbers belong to inactive results. The source made the active and inactive calls. Cut-off read from the data, not from the text of the source: active = growth inhibition above about 70%; inactive = the rest.

Legend:
[1] = NCI Yeast Anticancer Drug Screen. Data for the rad50 strain (AID 155);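 note: 0% = growth of vehicle-only cultures of the same strain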; settings: S. cerevisiae rad50 strain growth inhibition; at 50.0 µM; active compounds read high
How it was run: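 Inhibition values express reduced yeast growth in compound-treated cultures relative to vehicle-treated controls.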

[2] = NCI Yeast Anticancer Drug Screen. Data for the mec2-1 strain (AID 157); settings: S. cerevisiae mec2-1 strain, at 50.0 µM, active compounds read high
How it was run: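 Each compound was tested on mec2-1 yeast, a strain altered in DNA damage repair or cell cycle control. Growth inhibition is reported relative to vehicle.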

[3] = NCI Yeast Anticancer Drug Screen. Data for the sgs1 mgt1 strain (AID 161);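 note: 0% = growth of cultures given vehicle only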; settings: S. cerevisiae sgs1 mgt1 strain, at 50.0 µM, active compounds read high
How it was run: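 Test agents were incubated with a DNA-repair-mutant yeast strain. Growth was then read and compared against vehicle-treated controls.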

[4] = NCI Yeast Anticancer Drug Screen. Data for the cln2 rad14 strain (AID 165);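 note: 0% = growth equal to vehicle treated cultures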; settings: S. cerevisiae cln2 rad14 strain, at 50.0 µM, active compounds read high
How it was run: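 Test compounds were added to cln2 rad14 yeast cultures; inhibition of growth was then determined by comparison with vehicle treatment.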

[5] = NCI Yeast Anticancer Drug Screen. Data for the bub3 strain (AID 167); settings: S. cerevisiae bub3 mutant strain, at 50.0 µM, active compounds read high
How it was run: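 Steps: expose the mutant yeast strain to compound; grow alongside vehicle-treated cultures; measure growth; express inhibition against the vehicle cultures.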

[6] = NCI Yeast Anticancer Drug Screen. Data for the mlh1 rad18 strain (AID 175); settings: S. cerevisiae mlh1 rad18 strain growth inhibition; at 50.0 µM; active compounds read high
How it was run: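 Inhibition values reflect reduced growth of mutant yeast versus vehicle-treated controls following compound exposure; the mutations affect DNA damage repair.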

COc1ccc(S(=O)(=O)O)cc1NC(=O)CC(=O)c1cccc([N+](=O)[O-])c1
growth inhibition [1]: -5.5%
growth inhibition [2]: -18%
growth inhibition [3]: 9.2%
growth inhibition [4]: 9.05%
growth inhibition [5]: -12%
growth inhibition [6]: -15.9%

COc1ccc(C2=NC(C)(C)CO2)cc1C
growth inhibition [1]: -23.1%
growth inhibition [2]: -4.15%
growth inhibition [3]: 3.6%
growth inhibition [4]: -17.9%
growth inhibition [5]: 21.1%
growth inhibition [6]: 20.5%

C(=C\c1cc(-c2ccc3ccccc3n2)nc2ccc3ccccc3c12)/c1ccc2ccccc2n1
growth inhibition [1]: 9.7%
growth inhibition [2]: -1.4%
growth inhibition [3]: 26.9%
growth inhibition [4]: 28.9%
growth inhibition [5]: 25.5%
growth inhibition [6]: -11.2%

COC(=O)c1nc(N)nc(C(=O)OC)c1C(=O)c1c(C)[nH]c2ccccc12
growth inhibition [1]: -9.85%
growth inhibition [2]: -20%
growth inhibition [3]: -36.9%
growth inhibition [4]: -30.1%
growth inhibition [5]: -28.4%
growth inhibition [6]: -25.6%

O=C(NCCCl)NCc1ccco1
growth inhibition [1]: -6.6%
growth inhibition [2]: 0.9%
growth inhibition [3]: -3.55%
growth inhibition [4]: -39.2%
growth inhibition [5]: -4.85%
growth inhibition [6]: -0.9%

CCOC(=O)C1C(C)=CC(=O)CC1C(C)C (stereo unspecified)
growth inhibition [1]: 4.1%
growth inhibition [2]: -8.5%
growth inhibition [3]: 5.7%
growth inhibition [4]: -20.6%
growth inhibition [5]: -15.8%
growth inhibition [6]: 5.2%

COc1cc(C(=O)O)c(C(=O)O)cc1OC
growth inhibition [1]: 2.6%
growth inhibition [2]: 21.4%
growth inhibition [3]: 20.5%
growth inhibition [4]: -29.1%
growth inhibition [5]: 2.45%
growth inhibition [6]: 0.5%

CC(C)(CN1CCCCC1)C(=O)/C=C/c1ccc(Cl)cc1
growth inhibition [1]: 34.6%
growth inhibition [2]: 11.9%
growth inhibition [3]: 36.2%
growth inhibition [4]: 38.5%
growth inhibition [5]: 12.6%
growth inhibition [6]: 46.7%

N=C(CN1CCCCC1)N1CCCCC1
growth inhibition [1]: -2.5%
growth inhibition [2]: -15.3%
growth inhibition [3]: -5.15%
growth inhibition [4]: -58.1%
growth inhibition [5]: 10.2%
growth inhibition [6]: 12.6%

Clc1ccc2c(N3CCC(CCC4CCN(c5ncnc6cc(Cl)ccc56)CC4)CC3)ncnc2c1
growth inhibition [1]: -17.9%
growth inhibition [2]: -21.6%
growth inhibition [3]: -7.4%
growth inhibition [4]: -39.4%
growth inhibition [5]: -14.6%
growth inhibition [6]: -14.2%

CCCNC(=S)/N=C/c1c(O)cc(C)oc1=O
growth inhibition [1]: -51.6%
growth inhibition [2]: -65.6%
growth inhibition [3]: -24.2%
growth inhibition [4]: -0.3%
growth inhibition [5]: -18.5%
growth inhibition [6]: -42.2%

OC(C1CCCCC1)(C1CCC2(CCCCC2)CC1)C1CCCC2CCCCC21 (stereo unspecified)
growth inhibition [1]: 29.9%
growth inhibition [2]: 5%
growth inhibition [3]: 30.9%
growth inhibition [4]: 21.5%
growth inhibition [5]: 1.35%
growth inhibition [6]: 20.1%

CNC(=O)OCC1=CC(=O)C=C(OC)C1=O
growth inhibition [1]: 7.3%
growth inhibition [2]: -14.9%
growth inhibition [3]: 18.4%
growth inhibition [4]: 14.4%
growth inhibition [5]: 2.45%
growth inhibition [6]: 9%

O=C(Nc1ccccc1-c1nn(CO)c(=S)n(CO)c1=O)C(F)(F)F
growth inhibition [1]: 40.2%
growth inhibition [2]: 23.9%
growth inhibition [3]: 43.2%
growth inhibition [4]: 12.6%
growth inhibition [5]: -22.6%
growth inhibition [6]: 20.2%

COc1cc2c(c3c1c(=S)c1ccccc1n3C)C=CC(C)(C)O2
growth inhibition [1]: 59.5%
growth inhibition [2]: 18.9%
growth inhibition [3]: 86.2% (active)
growth inhibition [4]: 27.1%
growth inhibition [5]: 82.7% (active)
growth inhibition [6]: 78.1% (active)

CC1=NN(c2nc(N)nc(CCl)n2)CC1
growth inhibition [1]: 11.1%
growth inhibition [2]: 6.35%
growth inhibition [3]: 8.15%
growth inhibition [4]: 21.9%
growth inhibition [5]: 11.5%
growth inhibition [6]: -29.2%

COC(=O)C1Cc2ccccc2C1=O (stereo unspecified)
growth inhibition [1]: -1.75%
growth inhibition [2]: -13.2%
growth inhibition [3]: -14.8%
growth inhibition [4]: -40.5%
growth inhibition [5]: -11.8%
growth inhibition [6]: -6.45%

CCNC(=O)Nc1nc2ccccc2s1
growth inhibition [1]: -27.8%
growth inhibition [2]: -13%
growth inhibition [3]: 1.75%
growth inhibition [4]: -90.7%
growth inhibition [5]: -23.8%
growth inhibition [6]: -21.4%

CC(=O)/C(C)=C\C1C(C)=CCCC1(C)C (stereo unspecified)
growth inhibition [1]: -4.5%
growth inhibition [2]: -33.4%
growth inhibition [3]: -27.8%
growth inhibition [4]: -23.3%
growth inhibition [5]: -14.8%
growth inhibition [6]: -5.85%

N#C/C(=C\c1cc(Br)c(O)c(Br)c1)c1ccccn1
growth inhibition [1]: 50.5%
growth inhibition [2]: 50.1%
growth inhibition [3]: 24.4%
growth inhibition [4]: 2.55%
growth inhibition [5]: -3.35%
growth inhibition [6]: 52.6%

Cc1cc(C)c(C#N)c(SC(C(=O)Nc2cc(C(F)(F)F)ccc2Cl)c2ccccc2)n1 (stereo unspecified)
growth inhibition [1]: 2.35%
growth inhibition [2]: -13.2%
growth inhibition [3]: 23.6%
growth inhibition [4]: 19.1%
growth inhibition [5]: 2.95%
growth inhibition [6]: 8.25%

O=C(/C=C/c1ccccc1)NC1C=Nc2ccccc2NC1=O (stereo unspecified)
growth inhibition [1]: 13.8%
growth inhibition [2]: 18.2%
growth inhibition [3]: 7.2%
growth inhibition [4]: -11.9%
growth inhibition [5]: 7.05%
growth inhibition [6]: 16.1%

CCOS(=O)(=O)CC(C)C(C)C (stereo unspecified)
growth inhibition [1]: 4.75%
growth inhibition [2]: -17.3%
growth inhibition [3]: -7.8%
growth inhibition [4]: -18.1%
growth inhibition [5]: -5.65%
growth inhibition [6]: -9.1%

COc1cc(OC)c(OCc2ccccc2)c(OC)c1
growth inhibition [1]: 12.2%
growth inhibition [2]: 0.25%
growth inhibition [3]: -0.25%
growth inhibition [4]: 2.45%
growth inhibition [5]: -2.5%
growth inhibition [6]: -17.2%

Nc1nc(N)c(N2CCN(Cc3ccccc3)CC2)c(Cl)n1
growth inhibition [1]: 30.1%
growth inhibition [2]: 10.8%
growth inhibition [3]: 33.1%
growth inhibition [4]: 18.9%
growth inhibition [5]: 18.3%
growth inhibition [6]: 27.4%

CCCCc1ccc(-n2cnc3c(=O)[nH]c(N)nc32)cc1
growth inhibition [1]: 5.15%
growth inhibition [2]: 29%
growth inhibition [3]: -8.3%
growth inhibition [4]: -0.4%
growth inhibition [5]: 30.8%
growth inhibition [6]: 26.5%

CC1N=C(SCc2ccc(Cl)cc2)N2C(C)N=C(SCc3ccc(Cl)cc3)N12 (stereo unspecified)
growth inhibition [1]: -12.7%
growth inhibition [2]: -40%
growth inhibition [3]: 5.8%
growth inhibition [4]: 2.7%
growth inhibition [5]: 5.6%
growth inhibition [6]: -6.95%

CCOC(=O)/C(C#N)=C(O)/C(=C\c1ccc(Br)cc1)NC(=O)c1ccccc1
growth inhibition [1]: -29.9%
growth inhibition [2]: -12.9%
growth inhibition [3]: -24.2%
growth inhibition [4]: 13.2%
growth inhibition [5]: -4.25%
growth inhibition [6]: -15.1%

CCOc1cc[n+]([O-])cc1C
growth inhibition [1]: -15.7%
growth inhibition [2]: -9.6%
growth inhibition [3]: 1.45%
growth inhibition [4]: -8.2%
growth inhibition [5]: -3.75%
growth inhibition [6]: 13.1%

C[C@@]12CCC[C@H]1[C@@H]1CCC3=CC(=O)CC[C@]3(C)[C@H]1CC2
growth inhibition [1]: 4.15%
growth inhibition [2]: 1.45%
growth inhibition [3]: -5.55%
growth inhibition [4]: -27.1%
growth inhibition [5]: 10.7%
growth inhibition [6]: 1.05%

CC1CN=C(Nc2ccc(S(N)(=O)=O)cc2)S1 (stereo unspecified)
growth inhibition [1]: -21.2%
growth inhibition [2]: -18.6%
growth inhibition [3]: -58.1%
growth inhibition [4]: -11.4%
growth inhibition [5]: -2.25%
growth inhibition [6]: -43%

CC(=O)Nc1cc(C)c(C)cc1NC(C)=O
growth inhibition [1]: -23.9%
growth inhibition [2]: -16.6%
growth inhibition [3]: -8.35%
growth inhibition [4]: -21.8%
growth inhibition [5]: -5.1%
growth inhibition [6]: -7.4%

COC(=O)C1CC(=O)N(C)c2sc(C)c(C)c2C1=O (stereo unspecified)
growth inhibition [1]: 83.9% (active)
growth inhibition [2]: 94.5% (active)
growth inhibition [3]: 89% (active)
growth inhibition [4]: 36.5%
growth inhibition [5]: 87.7% (active)
growth inhibition [6]: 95.7% (active)

CN=C1Nc2ccc(Cl)cc2C(c2ccccc2)=NN1C
growth inhibition [1]: 10%
growth inhibition [2]: -19.4%
growth inhibition [3]: 2.9%
growth inhibition [4]: 11.3%
growth inhibition [5]: 6.85%
growth inhibition [6]: -12.6%

CCOC(=O)CCCl
growth inhibition [1]: 24%
growth inhibition [2]: 15.6%
growth inhibition [3]: -2.95%
growth inhibition [4]: 30.2%
growth inhibition [5]: 31.3%
growth inhibition [6]: 12.8%

O=c1cc(NCc2c(Cl)cccc2[N+](=O)[O-])[nH]c(=O)[nH]1
growth inhibition [1]: -8.8%
growth inhibition [2]: 37.5%
growth inhibition [3]: 14.7%
growth inhibition [4]: -7.9%
growth inhibition [5]: 15%
growth inhibition [6]: -5.3%

COc1cc(C2c3cc4c(cc3OC3(OC)COC(=O)C23)OCO4)cc(OC)c1OC (stereo unspecified)
growth inhibition [1]: 0.4%
growth inhibition [2]: 13.4%
growth inhibition [3]: 4.9%
growth inhibition [4]: -13.9%
growth inhibition [5]: -21.1%
growth inhibition [6]: -21.4%

N#CCCn1nc(SCc2ccccc2)c(=O)[nH]c1=O
growth inhibition [1]: -2.6%
growth inhibition [2]: 0.3%
growth inhibition [3]: 7.65%
growth inhibition [4]: 6.3%
growth inhibition [5]: -1.65%
growth inhibition [6]: 7.85%

CNC(=O)C1CCCN1C(=O)C(Cc1cnc[nH]1)NC(=O)C1CCC(=O)N1 (stereo unspecified)
growth inhibition [1]: -21.2%
growth inhibition [2]: -13.9%
growth inhibition [3]: -11.6%
growth inhibition [4]: 11.9%
growth inhibition [5]: -14.1%
growth inhibition [6]: -16.8%

Cc1cc(C)c(NC(=O)Nc2cccc(Cl)c2)c(C)c1
growth inhibition [1]: -0.85%
growth inhibition [2]: 17.3%
growth inhibition [3]: 1.7%
growth inhibition [4]: -4%
growth inhibition [5]: 3.35%
growth inhibition [6]: -17.1%

NC1=C(O)C(=O)C(c2ccccc2O)O1 (stereo unspecified)
growth inhibition [1]: -34.6%
growth inhibition [2]: -32.6%
growth inhibition [3]: -19.1%
growth inhibition [4]: -21.6%
growth inhibition [5]: -18.6%
growth inhibition [6]: -10.9%
